The values below come from PubChem BioAssay (NCI).

Some test systems named below: NCI-H226 lung; NCI-H322M lung; HOP-62 NSCLC; NCI-H460 lung; HOP-92 NSCLC; A549/ATCC NSCLC; 786-0 renal; COLO 205 colon; DU-145 prostate; K-562 leukemia; MALME-3M melanoma; MDA-MB-231 breast; RXF 393 renal; SF-268 CNS; SF-295 CNS; SF-539 CNS; UACC-257 melanoma; M14 melanoma; NCI-H522 lung.
Common to all, as to assay: NCI-60 one-dose screen, 48 h (100 = growth as untreated, 0 = no growth, -100 = all killed)
Common to all, as to conditions: 10 µM unless noted

Compounds without any hit were thinned out: in the full panel of roughly 83,000, 20% have a hit.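 Activity criterion: percent growth below 10, measured after cells in 96-well plates were exposed to a single compound concentration for 48 hours.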 Values without a mark were called inactive. Activity calls are given as the source filed them.

On to `COc1cc(/C(C#N)=C/c2ccc3c(c2OC)OCO3)cc2c1OCO2`, for which the growth was 89.9% with NCI-H226 lung; 35.2% in the experiment on NCI-H322M lung; 31.2% in the experiment with HOP-62 NSCLC; 9.09% (active) in the experiment with NCI-H460 lung; 61.2% in the experiment on HOP-92 NSCLC; 27.9% with A549/ATCC NSCLC. The growth in the experiment on 786-0 renal is 33.7%; in the experiment on COLO 205 colon it was -3.05% (active); in the experiment on DU-145 prostate, 11.2%; in the experiment with K-562 leukemia, 20.9%; with MALME-3M melanoma it was 37.1%; in the experiment on MDA-MB-231 breast it was 29.7%. Moreover, the growth in the experiment with RXF 393 renal is -14.3% (active); in the experiment on SF-268 CNS it was 47.1%; in the experiment on SF-295 CNS, 6% (active); in the experiment with SF-539 CNS, 4.21% (active); with UACC-257 melanoma, 62.2%; with M14 melanoma it was -3.69% (active).
For the compound `O=C(O)Cc1cccc(=O)c(O)c1C(=O)O`, the growth was 111% in the experiment on NCI-H226 lung; 129% in the experiment on NCI-H322M lung; 103% in the experiment on HOP-62 NSCLC; 124% with NCI-H460 lung; 103% in the experiment with HOP-92 NSCLC; 106% with NCI-H522 lung. Further, the growth in the experiment on A549/ATCC NSCLC is 104%; in the experiment on 786-0 renal, 100%; in the experiment on COLO 205 colon it was 108%; in the experiment with DU-145 prostate, 117%; in the experiment on MALME-3M melanoma, 92.5%; with MDA-MB-231 breast, 110%. The growth is 112% in the experiment with RXF 393 renal; 107% in the experiment with SF-268 CNS; 117% in the experiment with SF-295 CNS; 110% in the experiment with SF-539 CNS; 103% in the experiment with UACC-257 melanoma; 102% in the experiment on M14 melanoma.
On to `O=C(Nc1cccc(-n2cc(-c3ccncc3)c(-c3ccc(Cl)c(O)c3)n2)c1)c1ccc(N2CCOCC2)c(C(F)(F)F)c1`, for which the growth was 107% with NCI-H226 lung; 82.1% in the experiment on NCI-H322M lung; 40.4% with HOP-62 NSCLC; 5.81% (active) in the experiment on NCI-H460 lung; 10.2% in the experiment on HOP-92 NSCLC; 39.6% in the experiment on NCI-H522 lung. The growth with A549/ATCC NSCLC is 31.4%; in the experiment on 786-0 renal, 59.6%; in the experiment with COLO 205 colon it was 96.1%; with DU-145 prostate, 52.7%; in the experiment on K-562 leukemia, 7.96% (active); in the experiment on MALME-3M melanoma it was 10.7%. Besides, the growth in the experiment on MDA-MB-231 breast is 23.4%; in the experiment on RXF 393 renal, -26% (active); with SF-268 CNS it was 55.5%; with SF-539 CNS it was 41.6%; in the experiment with UACC-257 melanoma, 38.9%; in the experiment with M14 melanoma, 22.7%.
With `S=c1[nH]nc(-c2cc3ccc2CCc2ccc(cc2)CC3)n1C1CC1`, the growth was 108% in the experiment with NCI-H226 lung; 104% with HOP-62 NSCLC; 103% in the experiment on NCI-H460 lung; 89.6% in the experiment with NCI-H522 lung; 108% in the experiment on A549/ATCC NSCLC; 113% in the experiment on COLO 205 colon. The growth with DU-145 prostate was 108%; with K-562 leukemia, 97.9%; in the experiment with MALME-3M melanoma it was 97%; in the experiment on MDA-MB-231 breast, 99.5%; with RXF 393 renal, 105%; in the experiment with SF-268 CNS, 103%. Besides, the growth was 93.8% in the experiment with SF-295 CNS, 98% in the experiment with SF-539 CNS, 105% with UACC-257 melanoma and 97.8% in the experiment with M14 melanoma.
Take `O=C(Nc1cccc(-n2cc(-c3ccncc3)c(-c3ccc(Cl)c(O)c3)n2)c1)Nc1ccc(Cl)c(Cl)c1`: the growth in the experiment with NCI-H226 lung was 24.7%; in the experiment on NCI-H322M lung, 40.6%; in the experiment on HOP-62 NSCLC, 34.4%; in the experiment on NCI-H460 lung, 6.5% (active); in the experiment with HOP-92 NSCLC, -20.2% (active); with NCI-H522 lung it was -6.8% (active). The growth is 4.51% (active) with A549/ATCC NSCLC; 30.1% in the experiment on 786-0 renal; 30.2% in the experiment with COLO 205 colon; 25.9% in the experiment with DU-145 prostate; 11.4% in the experiment with K-562 leukemia; 10.3% in the experiment on MALME-3M melanoma. In addition, the growth is -0.72% (active) with MDA-MB-231 breast; 4.46% (active) in the experiment with RXF 393 renal; 29.1% in the experiment with SF-268 CNS; 37% in the experiment with SF-539 CNS; -17.3% (active) in the experiment with UACC-257 melanoma; 17.2% in the experiment on M14 melanoma.
`C=C[C@@H]1C[C@@H]2Cc3c(C)cc(C)cc3N1O2`: the growth in the experiment with NCI-H226 lung is 95.5%; in the experiment with NCI-H322M lung it was 91.9%; in the experiment with HOP-62 NSCLC, 91.2%; in the experiment with NCI-H460 lung it was 99.8%; with HOP-92 NSCLC, 45.6%; with A549/ATCC NSCLC it was 95.1%. Also, the growth was 105% with 786-0 renal; 100% in the experiment with COLO 205 colon; 108% with DU-145 prostate; 89.8% in the experiment with K-562 leukemia; 77% in the experiment on MALME-3M melanoma; 113% in the experiment with MDA-MB-231 breast. In addition, the growth is 98.3% in the experiment on RXF 393 renal; 93% in the experiment on SF-268 CNS; 92.1% in the experiment on SF-295 CNS; 96.6% in the experiment on SF-539 CNS; 101% in the experiment on UACC-257 melanoma; 104% in the experiment on M14 melanoma.
Consider `Clc1ccc2c(NC3CCC(NC4CCCCC4)CC3)ccnc2c1` (stereo not given), for which the growth in the experiment with NCI-H226 lung is 79.7%; in the experiment on HOP-62 NSCLC, 61.6%; in the experiment with NCI-H460 lung it was 77.5%; in the experiment on HOP-92 NSCLC it was 51.5%; in the experiment with NCI-H522 lung it was 62.2%; in the experiment with A549/ATCC NSCLC, 65.6%. Further, the growth with 786-0 renal was 59.8%; in the experiment on COLO 205 colon it was -71.5% (active); with DU-145 prostate, 80.9%; with K-562 leukemia, 0.509% (active); in the experiment with MALME-3M melanoma, 34.6%; in the experiment with MDA-MB-231 breast, 45.4%. Further, the growth in the experiment on RXF 393 renal was 51.2%; in the experiment on SF-268 CNS, 84.7%; with SF-295 CNS, 60.1%; with SF-539 CNS, 0.613% (active); in the experiment on UACC-257 melanoma it was -51.5% (active).
As for `CC12CCCC(CC(=O)c3[nH]c4ccccc4c31)C2` (stereo not given), the growth is 60.8% with NCI-H226 lung; 35.7% in the experiment with NCI-H322M lung; 28.2% in the experiment with HOP-62 NSCLC; 7.52% (active) in the experiment on NCI-H460 lung; 47% in the experiment on HOP-92 NSCLC; 2.33% (active) in the experiment with NCI-H522 lung. Moreover, the growth was 27.7% with A549/ATCC NSCLC; 41.4% with 786-0 renal; 7.12% (active) with COLO 205 colon; -15.6% (active) in the experiment with DU-145 prostate; 11.2% in the experiment with K-562 leukemia; 36.4% with MALME-3M melanoma. Moreover, the growth with MDA-MB-231 breast was 37.9%; in the experiment on RXF 393 renal, -21.7% (active); with SF-268 CNS, 63.7%; in the experiment on SF-295 CNS it was 15.1%; in the experiment with SF-539 CNS it was -19.1% (active); in the experiment on UACC-257 melanoma, 66.1%. The growth in the experiment on M14 melanoma is 3.66% (active).
For the compound `Clc1cccc(-c2cc(-c3ccc4c(c3)OCCO4)[nH]n2)c1`, the growth was 34.8% [25 µM] in the experiment on NCI-H226 lung; 37.2% [25 µM] in the experiment with NCI-H322M lung; 26.6% [25 µM] in the experiment on HOP-62 NSCLC; 12.1% [25 µM] in the experiment with NCI-H460 lung; 55.4% [25 µM] in the experiment on HOP-92 NSCLC; 0.794% [25 µM] (active) in the experiment with NCI-H522 lung. The growth was 41.2% [25 µM] in the experiment on A549/ATCC NSCLC; 56.8% [25 µM] in the experiment on 786-0 renal; 11.9% [25 µM] in the experiment on COLO 205 colon; 38.8% [25 µM] with DU-145 prostate; 12% [25 µM] in the experiment with K-562 leukemia; 35.4% [25 µM] in the experiment with MALME-3M melanoma. Besides, the growth with MDA-MB-231 breast is 32.4% [25 µM]; in the experiment on RXF 393 renal it was 8.25% [25 µM] (active); with SF-268 CNS it was 53.2% [25 µM]; in the experiment with SF-295 CNS, 29% [25 µM]; in the experiment on SF-539 CNS, 33.6% [25 µM]; in the experiment with UACC-257 melanoma, 74% [25 µM]. Moreover, the growth in the experiment with M14 melanoma is 25% [25 µM].
For the compound `COc1ccc(S(=O)(=O)n2ccc(-c3ccc4c(c3)CCC(C)(C)O4)n2)cc1OC`, the growth in the experiment with NCI-H226 lung was 59%; with NCI-H322M lung, 89.5%; in the experiment on HOP-62 NSCLC, 112%; in the experiment with NCI-H460 lung it was 69.6%; in the experiment with HOP-92 NSCLC it was 58.3%; in the experiment on NCI-H522 lung, 65.8%. The growth with A549/ATCC NSCLC was 67.1%; in the experiment on 786-0 renal it was 79.4%; with COLO 205 colon, 87.1%; in the experiment with DU-145 prostate it was 82.6%; in the experiment on K-562 leukemia it was 53%; in the experiment on MALME-3M melanoma it was 114%. The growth in the experiment with MDA-MB-231 breast was 82.5%; in the experiment on RXF 393 renal, 75.1%; in the experiment on SF-268 CNS it was 85.3%; in the experiment on SF-295 CNS, 63%; in the experiment with SF-539 CNS, 97.1%; with UACC-257 melanoma it was 57.1%. In the experiment with M14 melanoma, the growth is 81.9%.
